Drawing on PubChem BioAssay, this text covers composite z-score and z-score for four molecules.

The test system of experiment [1] is Wnt5a (protein binding on small-molecule microarray). The experiment is described as follows: Wnt5a binders on small-molecule microarray, primary screen, biophysical, 635/667 nm fluorescence (AID 1142).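 Further: fluorescence read at 667 nm with signal to noise per printed feature.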 The following applies: 635 nm fluorescence, higher = more signal.
The nature of experiment [2]: cell viability in Huh7 cells, primary screen, cytotoxicity control for HCV replication inhibitor project, CellTiter-Glo luminescence, basal, 48 h (AID 1143).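 Further: Huh7 hepatoma cells carrying a hepatitis C replication reporter with no stimulus; test concentration not given here.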 The following applies: Huh7 HCV replicon, higher = more signal, called active from +8 up or from −8 down. A general note: ATP-based viability assays read luminescence as a measure of living cells.
The nature of experiment [3]: P. aeruginosa biofilm formation inhibitors, primary screen, PAO1 strain, BacTiter-Glo luminescence, LB-PBS (AID 1144). The following applies: 12 h, higher = more signal.
Experiment [4] in a line: CREB reporter modulators without forskolin, primary screen, cell-based, PC12, CRE-LacZ reporter, unstimulated (AID 1145). To be noted: no forskolin, luminescence, 4.5 h, higher = more signal, called active from +8 up or from −8 down.
The nature of experiment [5]: CREB reporter modulators under forskolin, primary screen, cell-based, PC12, CRE-LacZ reporter, forskolin-stimulated (AID 1146).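 Further: PC12 cells with 6xCRE LacZ reporter stimulated by forskolin 10 µM; beta-galactosidase reporter signal reflecting CREB driven transcription.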 To be noted: luminescence, 4.5 h, higher = more signal, called active from +8 up or from −8 down.
The target in experiment [6] is Streptavidin (Streptomyces avidinii) (UniProt P22629). The experiment can be described thus: streptavidin binders on small-molecule microarray, primary screen, artefact control for SMM compound annotation, biophysical, 635/667 nm fluorescence (AID 1147).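 Further: signal reflects streptavidin binding to arrayed compounds as a control protein.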 The following applies: streptavidin binding, higher = more signal.
Streptavidin (Streptomyces avidinii), sequence (P22629 whole entry, looked up): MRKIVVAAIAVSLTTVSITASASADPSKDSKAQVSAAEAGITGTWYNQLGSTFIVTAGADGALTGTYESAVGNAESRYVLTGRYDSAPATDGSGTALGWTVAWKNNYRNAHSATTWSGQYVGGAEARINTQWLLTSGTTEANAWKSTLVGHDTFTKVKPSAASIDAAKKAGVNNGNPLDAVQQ
The nature of experiment [7]: small-molecule binders of probe aInhba, primary screen, biochemical, small-molecule microarray, 635/667 nm fluorescence (AID 1148).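 Further: score merges 667nm spot fluorescence with signal-to-noise for antibody binding to printed compounds.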 To be noted: higher = more signal.
The target of experiment [8] is Torsin-1A (Homo sapiens) (UniProt O14656). The experiment is described as follows: torsin A binders from cell lysate, primary screen, small-molecule microarray, wild-type, 635/667 nm (AID 1149). To be noted: COS7 hTOR1A-WT lysate, 635 nm fluorescence, higher = more signal.
Torsin-1A (Homo sapiens), sequence (O14656 whole entry, looked up): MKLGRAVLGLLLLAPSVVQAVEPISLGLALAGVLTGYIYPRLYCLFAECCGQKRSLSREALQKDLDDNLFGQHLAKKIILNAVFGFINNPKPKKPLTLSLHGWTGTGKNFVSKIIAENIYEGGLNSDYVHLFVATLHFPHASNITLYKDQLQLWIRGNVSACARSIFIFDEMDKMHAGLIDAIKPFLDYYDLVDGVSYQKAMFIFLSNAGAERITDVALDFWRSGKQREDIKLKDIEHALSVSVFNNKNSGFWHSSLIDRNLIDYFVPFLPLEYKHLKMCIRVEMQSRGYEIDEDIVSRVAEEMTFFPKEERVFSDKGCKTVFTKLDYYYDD
Experiment [9] has the same target. The experiment is described as follows: small-molecule binders of mutant TOR1A in lysate, primary screen, cell lysate, small-molecule microarray, COS7 lysate, 635/667 nm fluorescence (AID 1150).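 Further: score pools 667 nm emission and signal to noise measuring lysate protein binding.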 The following applies: COS7 hTOR1A mutant lysate, 635 nm fluorescence, higher = more signal.
Experiment [10] relates to Sonic hedgehog protein (Shh). The experiment can be described thus: small-molecule binders of Shh protein, primary screen, biochemical, small-molecule microarray, 635/667 nm fluorescence (AID 1151).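 Further: Shh protein binding to compounds spotted on small-molecule microarray slides; score combines spot fluorescence intensity with signal-to-noise across triplicate slides.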 To be noted: small-molecule microarray binding, 635 nm fluorescence; higher = more signal.
A short description of experiment [11]: E. coli DRC41 culture turbidity changes, primary screen, E. coli filamentation inducer project, strain DRC41, OD650, 48 h (AID 1152).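 Further: E. coli MC1000 strain DRC41 lacking acrAB efflux pump and sulA.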 To be noted: E. coli DRC41 (acrAB sulA), higher = more signal, called active from +8 up or from −8 down.
The nature of experiment [12]: small-molecule binders of probe aLefty1, primary screen, biochemical, small-molecule microarray, 635/667 nm fluorescence (AID 1153).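 Further: score merges spot fluorescence with signal-to-noise ratio from the scanned slide images.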 The following applies: higher = more signal.
Experiment [13] is described as follows: PSAC antagonists in infected red cells, primary screen, cell-based, P. falciparum Indochina, OD700, 1 h (AID 1154). To be noted: P. falciparum Indochina infected RBC osmotic lysis, higher = more signal, called active from +8 up or from −8 down.
A short description of experiment [14]: PSAC antagonists in infected red cells, primary screen, cell-based, P. falciparum Indochina, OD700, 2 h (AID 1155).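 Further: lysis reports solute entry through the parasite surface anion channel PSAC; channel blockers reduce lysis of infected cells.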 The following applies: P. falciparum Indochina infected erythrocytes, osmotic lysis OD700; higher = more signal, called active from +8 up or from −8 down.
Experiment [15] can be described thus: osmotic lysis modulators in infected erythrocytes, primary screen, PSAC antagonist project, cell-based, P. falciparum Indochina, OD700, 3 h (AID 1156). The following applies: higher = more signal, called active from +8 up or from −8 down.
Experiment [16] is described as follows: PSAC antagonists in infected red cells, primary screen, cell-based, P. falciparum Indochina, OD700, 18 h (AID 1157). To be noted: P. falciparum Indochina infected erythrocytes, osmotic lysis OD700, 18 h; higher = more signal, called active from +8 up or from −8 down.
Experiment [17] is described as follows: modulators of S6 phosphorylation in cells, primary screen, cell-based, A549, cytoblot, luminescence, serum-stimulated (AID 1158).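 Further: serum-stimulated A549 lung adenocarcinoma cells; signal is phosphorylated S6 detected by cytoblot immunostaining with HRP secondary.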 To be noted: A549 phospho-S6 cytoblot, 5 h, higher = more signal.
For experiment [18], the target named is NADPH oxidase 2 (Homo sapiens) (UniProt P04839). The experiment can be described thus: NOX2-dependent H2O2 signal modulators, primary screen, NOX inhibitor project, cell-based, HEK293-NOX2, PMA-stimulated, Amplex Red fluorescence (AID 1159). Further: test concentration not given here. The following applies: 45 min, higher = more signal, called active from +8 up or from −8 down.
NADPH oxidase 2 (Homo sapiens), sequence (P04839 whole entry, looked up): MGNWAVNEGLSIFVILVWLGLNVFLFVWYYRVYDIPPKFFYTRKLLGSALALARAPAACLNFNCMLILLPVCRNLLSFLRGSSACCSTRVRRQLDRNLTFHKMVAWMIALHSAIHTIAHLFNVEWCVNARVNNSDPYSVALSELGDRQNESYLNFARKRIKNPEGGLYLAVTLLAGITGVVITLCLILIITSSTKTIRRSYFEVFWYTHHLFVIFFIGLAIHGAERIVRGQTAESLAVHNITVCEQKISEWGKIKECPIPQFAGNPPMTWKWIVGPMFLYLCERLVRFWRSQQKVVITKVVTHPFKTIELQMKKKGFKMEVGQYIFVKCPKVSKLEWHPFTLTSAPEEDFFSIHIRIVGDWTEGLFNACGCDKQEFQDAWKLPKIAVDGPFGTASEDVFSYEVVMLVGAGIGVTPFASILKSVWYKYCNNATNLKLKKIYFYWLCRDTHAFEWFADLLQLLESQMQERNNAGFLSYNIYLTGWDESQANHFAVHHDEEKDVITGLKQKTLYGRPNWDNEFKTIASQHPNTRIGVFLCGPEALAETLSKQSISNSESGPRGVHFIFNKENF
Experiment [19] concerns the target NADPH oxidase 4 (Homo sapiens) (UniProt Q9NPH5). The experiment is described as follows: NOX4-dependent H2O2 signal modulators, primary screen, NOX inhibitor project, cell-based, HEK293-NOX4, tetracycline-induced, Amplex Red fluorescence (AID 1160). The following applies: 45 min, higher = more signal, called active from +8 up or from −8 down.
For experiment [20], the target named is NADPH oxidase 5 (Homo sapiens) (UniProt Q96PH1). The experiment is described as follows: NOX5-dependent H2O2 signal modulators, primary screen, NOX inhibitor project, cell-based, HEK293-NOX5, Amplex Red fluorescence (AID 1161). The following applies: HEK293-NOX5, ionomycin, 45 min, higher = more signal.
NADPH oxidase 5 (Homo sapiens), sequence (Q96PH1 whole entry, looked up): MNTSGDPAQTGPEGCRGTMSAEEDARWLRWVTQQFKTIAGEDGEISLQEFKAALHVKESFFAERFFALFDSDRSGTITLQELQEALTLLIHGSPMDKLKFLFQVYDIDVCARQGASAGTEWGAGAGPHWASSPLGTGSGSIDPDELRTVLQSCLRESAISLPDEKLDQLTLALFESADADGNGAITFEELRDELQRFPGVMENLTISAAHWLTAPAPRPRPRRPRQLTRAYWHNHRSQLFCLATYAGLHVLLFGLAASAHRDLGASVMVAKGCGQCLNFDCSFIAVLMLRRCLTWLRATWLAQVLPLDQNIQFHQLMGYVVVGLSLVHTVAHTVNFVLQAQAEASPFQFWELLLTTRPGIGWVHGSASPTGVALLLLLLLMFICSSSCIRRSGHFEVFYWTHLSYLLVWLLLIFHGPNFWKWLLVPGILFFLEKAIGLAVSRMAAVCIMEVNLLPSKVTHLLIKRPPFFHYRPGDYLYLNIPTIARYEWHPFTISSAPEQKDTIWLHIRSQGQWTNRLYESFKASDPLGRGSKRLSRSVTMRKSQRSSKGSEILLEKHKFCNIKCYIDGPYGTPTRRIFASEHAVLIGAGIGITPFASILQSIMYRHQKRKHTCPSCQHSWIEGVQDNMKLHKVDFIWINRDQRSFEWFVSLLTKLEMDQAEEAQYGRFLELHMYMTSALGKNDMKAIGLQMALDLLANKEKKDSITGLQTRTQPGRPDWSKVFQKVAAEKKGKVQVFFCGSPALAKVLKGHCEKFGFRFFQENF

Structures are written as SMILES. The source made the active and inactive calls. Unless noted, how the calls were made is not given here.

NADPH oxidase 4 (Homo sapiens), sequence (Q9NPH5 whole entry, looked up): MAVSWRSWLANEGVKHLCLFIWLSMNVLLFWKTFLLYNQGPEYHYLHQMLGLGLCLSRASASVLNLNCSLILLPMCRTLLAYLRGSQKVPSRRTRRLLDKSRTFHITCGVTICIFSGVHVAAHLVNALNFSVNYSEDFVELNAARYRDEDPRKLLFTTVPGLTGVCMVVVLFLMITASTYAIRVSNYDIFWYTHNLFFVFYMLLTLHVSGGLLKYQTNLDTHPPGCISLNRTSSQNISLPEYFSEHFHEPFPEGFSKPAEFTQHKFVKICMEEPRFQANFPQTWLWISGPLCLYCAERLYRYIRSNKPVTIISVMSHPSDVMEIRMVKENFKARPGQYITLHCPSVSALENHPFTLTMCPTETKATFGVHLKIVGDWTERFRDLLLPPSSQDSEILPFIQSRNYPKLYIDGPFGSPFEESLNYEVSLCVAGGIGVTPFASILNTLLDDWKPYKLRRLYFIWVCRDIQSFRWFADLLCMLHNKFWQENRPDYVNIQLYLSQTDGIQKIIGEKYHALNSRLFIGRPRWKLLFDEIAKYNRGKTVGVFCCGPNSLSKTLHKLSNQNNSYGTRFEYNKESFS

For `COC(=O)[C@@]1(Cc2ccc(OC)cc2)[C@H]2c3cc(C(=O)N4CCCC4)n(Cc4ccc(S(C)(=O)=O)cc4)c3C[C@H]2CN1C(=O)c1ccccc1`, the composite z-score in [1] is 0.21; in experiment [6], 1.73; in experiment [7], 0.102; in experiment [8] it was 0.272; in experiment [9] it was 0.422; in [10], -1.12. Further, the composite z-score in [12] is 0.315. The z-score in experiment [2] is -0.86 (inactive); in [3] it was -0.0122 (inactive); in experiment [4] it was -0.185 (inactive); in experiment [5] it was -0.755 (inactive); in experiment [11], -1.08 (inactive); in experiment [13], 2.29 (inactive). Further, the z-score is 0.326 (inactive) in [14]; 0.6 (inactive) in [15]; 0.617 (inactive) in [16]; -0.688 in [17]; 0.385 (inactive) in experiment [18]; -0.389 (inactive) in experiment [19]. Also, the z-score in experiment [20] is -1.7.

With `C=C(C(=O)CC[C@H](OC(=O)c1ccccc1-c1ccccc1C(=O)O)c1ccccc1OCCO)C(C)C`, the composite z-score is 0.121 in experiment [1]; -0.344 in [6]; 0.0569 in experiment [7]; 0.659 in experiment [8]; 0.34 in experiment [9]; 1.49 in experiment [10]. Also, in [12], the composite z-score is -0.0573. The z-score in [2] is -0.594 (inactive); in experiment [3], -0.0112 (inactive); in [4], 3.25 (inactive); in experiment [5], 1.19 (inactive); in experiment [11] it was 0.342 (inactive); in [13] it was 6.14 (inactive). Besides, the z-score in experiment [14] is 1.12 (inactive); in experiment [15], 2.1 (inactive); in experiment [16], 0.577 (inactive); in experiment [17], -0.549; in experiment [18], 2.97 (inactive); in experiment [19] it was -0.13 (inactive). Moreover, in [20], the z-score was -1.51.

For `CO[C@H]1O[C@H](CO)[C@@H](OC(=O)Nc2ccc(C#N)cc2)[C@@H]2OC(=O)[C@H](Cc3cccc(Br)c3)C/C=C/C[C@@H](Cc3cccc(Br)c3)C(=O)O[C@@H]12`, the composite z-score is 0.563 in experiment [1]; 0.336 in experiment [6]; -0.0327 in [7]; 0.185 in experiment [8]; -0.163 in experiment [9]; 1.34 in experiment [10]. In [12], this molecule showed a composite z-score of 0.941. Also, the z-score in [2] is -3.82 (inactive); in [3], -1.36 (inactive); in [4] it was -0.602 (inactive); in [5], -0.404 (inactive); in [11], 0.766 (inactive); in experiment [13] it was 1.52 (inactive). The z-score in experiment [14] is -0.178 (inactive); in [15] it was 0.842 (inactive); in experiment [16] it was 0.558 (inactive); in [17], -0.257; in experiment [18], -1.59 (inactive); in experiment [19], 0.311 (inactive). The molecule further gave a z-score in [20] of -0.214.

For `COc1cc(NN2C(C(O)c3ccccc3)C=CC3C(=O)N(C)C(=O)C32)cc(OC)c1OC` (stereo not given), the composite z-score in experiment [1] was 0.107; in [6] it was 0.194; in experiment [7], 0.0184; in [8], -0.0091; in [9], 0.576; in experiment [10], 0.36. In experiment [12], this molecule had a composite z-score of 0.0455. For the same molecule, the z-score is -2.51 (inactive) in experiment [2]; -0.426 (inactive) in experiment [3]; 0.0603 (inactive) in experiment [4]; -0.126 (inactive) in [5]; -1.05 (inactive) in experiment [11]; 0.758 (inactive) in [13]. Besides, the z-score in experiment [14] is 0.34 (inactive); in [15], 1.21 (inactive); in experiment [16], -0.447 (inactive); in [17], 1.44; in experiment [18], -3.07 (inactive); in [19] it was -5.77 (inactive). In experiment [20], this molecule displayed a z-score of -6.19.
